From ChEMBL document CHEMBL1961873, “Compounds: GSK PKIS; Assays: Nanosyn kinase panel” (2012)

molecular target: T1, Interleukin-1 receptor-associated kinase 4 (Homo sapiens) (UniProt Q9NWZ3); conditions: at 1 µM;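 note: mean inhibition values, from the GSK PKIS dataset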
T1 sequence (whole entry): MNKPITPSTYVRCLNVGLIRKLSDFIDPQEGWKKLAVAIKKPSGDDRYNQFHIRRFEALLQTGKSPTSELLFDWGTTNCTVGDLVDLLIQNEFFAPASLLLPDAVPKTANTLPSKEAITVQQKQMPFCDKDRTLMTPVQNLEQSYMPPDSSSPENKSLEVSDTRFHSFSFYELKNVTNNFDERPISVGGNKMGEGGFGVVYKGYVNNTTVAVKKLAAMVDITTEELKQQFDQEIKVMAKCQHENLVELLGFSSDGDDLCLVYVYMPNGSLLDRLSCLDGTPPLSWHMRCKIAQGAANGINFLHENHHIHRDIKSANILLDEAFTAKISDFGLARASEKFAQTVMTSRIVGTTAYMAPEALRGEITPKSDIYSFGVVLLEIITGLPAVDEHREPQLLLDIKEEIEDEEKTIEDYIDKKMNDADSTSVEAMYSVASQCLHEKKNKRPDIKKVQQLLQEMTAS

Row | SMILES | inhibition
1 | O=C(O[C@H]1CN[C@H](C#Cc2cc3ncnc(Nc4ccc(Cc5ccccc5)cc4)c3s2)C1)N1CCOCC1 | -0.2%
2 | CCNC(=O)O[C@H]1CN[C@H](C#Cc2cc3ncnc(Nc4ccc(OCc5cccc(F)c5)c(Cl)c4)c3s2)C1 | 6.03%
3 | O=S(=O)(CCNCc1ccc(-c2ccc3ncnc(Nc4ccc(OCc5cccc(F)c5)c(Cl)c4)c3c2)o1)c1ccccc1 | 2.63%
4 | Cc1cccc(Nc2ncc(-c3ccccc3)o2)c1 | 1.27%
5 | N#Cc1c(NC(=O)c2ccc(F)cc2)sc2c1CCCC2 | 0.51%
6 | NS(=O)(=O)c1ccc(N/N=C2\C(=O)Nc3ccc4ncccc4c32)cc1 | 2.77%
7 | CC(=O)Nc1cccc(C#Cc2cncnc2Nc2ccc(OCc3cccc(F)c3)c(Cl)c2)c1 | 1.86%
8 | COc1cccc(-n2ncc3c(N/N=C/c4ccc(F)cc4)ncnc32)c1 | 1.4%
9 | CCCN(CCS(C)(=O)=O)Cc1ccc(-c2ccc3ncnc(Nc4ccc(OCc5cccc(F)c5)c(Cl)c4)c3c2)o1 | 0.98%
10 | COc1cccc(-c2c[nH]c3c(N/N=C/c4ccncc4)ncnc23)c1 | 5.06%
11 | CCn1cc(-c2ccnc3[nH]ccc23)c(-c2cccc(NC(=O)Nc3ccc(OCc4ccccc4)cc3)c2)n1 | -0.44%
12 | Cc1ccc(O)cc1Nc1ccnc2cc(-c3ccccn3)ccc12 | 2.33%
13 | CCn1c(-c2nonc2N)nc2c(C#CC(C)(C)O)ncc(OC3CCNCC3)c21 | 1.93%
14 | CCn1c(-c2nonc2N)nc2c(C#CC(C)(C)O)nc(OC[C@H](N)c3ccccc3)cc21 | 1.37%
15 | Cc1ccc2c(-c3ccnc(Nc4ccccc4)n3)c(-c3ccc(F)cc3)nn2n1 | 1.87%
16 | [O-][S+]1CCN(Cc2ccc(-c3ccc4ncnc(Nc5ccc(OCc6cccc(F)c6)c(Cl)c5)c4c3)o2)CC1 | 1.66%
17 | COc1ccc2[nH]c3c4[nH]c5ccc(OC)cc5c4c4c(c3c2c1)C(=O)NC4=O | 4.52%

Row | SMILES | inhibition
18 | c1cc(-c2cnn3nc(N4CCOCC4)ccc23)nc(NC2CC2)n1 | 4.62%
19 | Cc1cccc2c1NC(=O)/C2=N\Nc1ccc(S(N)(=O)=O)cc1 | 1.25%
20 | CC(C)COC(=O)c1ccc2c(c1)/C(=C/Nc1ccc(S(N)(=O)=O)cc1)C(=O)N2 | 0.81%
21 | N#Cc1c(NC(=O)CN2CCOCC2)sc2c1CCCC2 | 2.93%
22 | CC1=C(C(=O)Nc2cc(Cl)c3[nH]ncc3c2)C(c2ccc(C(F)(F)F)cc2)CC(=O)N1 (stereo not drawn) | 1.44%
23 | c1ccc(-c2nc3n(c2-c2ccc4c(c2)OCO4)CCC3)nc1 | 0.56%
24 | COC(=O)Nc1nc2ccc(Oc3ccc(NC(=O)Nc4cccc(Cl)c4)cc3)cc2[nH]1 | 0.32%
25 | Nc1nc(-c2cccc(Cl)c2)c(-c2ccc3ncccc3n2)s1 | 2.05%
26 | COc1cc(N2CCN(C(C)C)CC2)ccc1Nc1nc(Nc2ccc(F)cc2C(N)=O)c2cc[nH]c2n1 | 1.94%
27 | NS(=O)(=O)c1ccc(Nc2ncc(-c3ccccc3)o2)cc1 | 1.92%
28 | COc1ccc2c(-c3ccnc(Nc4cccc(OC(F)(F)F)c4)n3)cnn2n1 | 2.91%
29 | O=C(Nc1n[nH]c2cc(-c3ccc(F)cc3)ccc12)C1CC1 | 1.45%
30 | CS(=O)(=O)CCNCc1ccc(-c2ccc3ncnc(Nc4ccc(OCc5ccccc5)c(C(F)(F)F)c4)c3c2)o1 | 1.09%
31 | Nc1nc(-c2ccc(F)cc2)c(-c2ccc3ncccc3n2)s1 | 2.12%
32 | CC(C)(CO)CNC(=O)c1ccc2c(c1)/C(=N/Nc1ccc(S(N)(=O)=O)cc1)C(=O)N2 | -0.85%
33 | FC(F)(F)c1cccc(-c2nn3ncccc3c2-c2ccnc(Nc3ccc4c(c3)OCCO4)n2)c1 | 0.32%
34 | COc1cc2c(cc1Nc1nc(Nc3ccsc3C(N)=O)c3cc[nH]c3n1)N(C(=O)CN(C)C)CCC2(C)C | 2.28%

molecular target: Leucine-rich repeat serine/threonine-protein kinase 2 (Homo sapiens) (UniProt Q5S007); conditions: at 0.1 µM;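 note: reported values are averaged percent inhibition of LRRK2 kinase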
Sequence (Q5S007 whole entry): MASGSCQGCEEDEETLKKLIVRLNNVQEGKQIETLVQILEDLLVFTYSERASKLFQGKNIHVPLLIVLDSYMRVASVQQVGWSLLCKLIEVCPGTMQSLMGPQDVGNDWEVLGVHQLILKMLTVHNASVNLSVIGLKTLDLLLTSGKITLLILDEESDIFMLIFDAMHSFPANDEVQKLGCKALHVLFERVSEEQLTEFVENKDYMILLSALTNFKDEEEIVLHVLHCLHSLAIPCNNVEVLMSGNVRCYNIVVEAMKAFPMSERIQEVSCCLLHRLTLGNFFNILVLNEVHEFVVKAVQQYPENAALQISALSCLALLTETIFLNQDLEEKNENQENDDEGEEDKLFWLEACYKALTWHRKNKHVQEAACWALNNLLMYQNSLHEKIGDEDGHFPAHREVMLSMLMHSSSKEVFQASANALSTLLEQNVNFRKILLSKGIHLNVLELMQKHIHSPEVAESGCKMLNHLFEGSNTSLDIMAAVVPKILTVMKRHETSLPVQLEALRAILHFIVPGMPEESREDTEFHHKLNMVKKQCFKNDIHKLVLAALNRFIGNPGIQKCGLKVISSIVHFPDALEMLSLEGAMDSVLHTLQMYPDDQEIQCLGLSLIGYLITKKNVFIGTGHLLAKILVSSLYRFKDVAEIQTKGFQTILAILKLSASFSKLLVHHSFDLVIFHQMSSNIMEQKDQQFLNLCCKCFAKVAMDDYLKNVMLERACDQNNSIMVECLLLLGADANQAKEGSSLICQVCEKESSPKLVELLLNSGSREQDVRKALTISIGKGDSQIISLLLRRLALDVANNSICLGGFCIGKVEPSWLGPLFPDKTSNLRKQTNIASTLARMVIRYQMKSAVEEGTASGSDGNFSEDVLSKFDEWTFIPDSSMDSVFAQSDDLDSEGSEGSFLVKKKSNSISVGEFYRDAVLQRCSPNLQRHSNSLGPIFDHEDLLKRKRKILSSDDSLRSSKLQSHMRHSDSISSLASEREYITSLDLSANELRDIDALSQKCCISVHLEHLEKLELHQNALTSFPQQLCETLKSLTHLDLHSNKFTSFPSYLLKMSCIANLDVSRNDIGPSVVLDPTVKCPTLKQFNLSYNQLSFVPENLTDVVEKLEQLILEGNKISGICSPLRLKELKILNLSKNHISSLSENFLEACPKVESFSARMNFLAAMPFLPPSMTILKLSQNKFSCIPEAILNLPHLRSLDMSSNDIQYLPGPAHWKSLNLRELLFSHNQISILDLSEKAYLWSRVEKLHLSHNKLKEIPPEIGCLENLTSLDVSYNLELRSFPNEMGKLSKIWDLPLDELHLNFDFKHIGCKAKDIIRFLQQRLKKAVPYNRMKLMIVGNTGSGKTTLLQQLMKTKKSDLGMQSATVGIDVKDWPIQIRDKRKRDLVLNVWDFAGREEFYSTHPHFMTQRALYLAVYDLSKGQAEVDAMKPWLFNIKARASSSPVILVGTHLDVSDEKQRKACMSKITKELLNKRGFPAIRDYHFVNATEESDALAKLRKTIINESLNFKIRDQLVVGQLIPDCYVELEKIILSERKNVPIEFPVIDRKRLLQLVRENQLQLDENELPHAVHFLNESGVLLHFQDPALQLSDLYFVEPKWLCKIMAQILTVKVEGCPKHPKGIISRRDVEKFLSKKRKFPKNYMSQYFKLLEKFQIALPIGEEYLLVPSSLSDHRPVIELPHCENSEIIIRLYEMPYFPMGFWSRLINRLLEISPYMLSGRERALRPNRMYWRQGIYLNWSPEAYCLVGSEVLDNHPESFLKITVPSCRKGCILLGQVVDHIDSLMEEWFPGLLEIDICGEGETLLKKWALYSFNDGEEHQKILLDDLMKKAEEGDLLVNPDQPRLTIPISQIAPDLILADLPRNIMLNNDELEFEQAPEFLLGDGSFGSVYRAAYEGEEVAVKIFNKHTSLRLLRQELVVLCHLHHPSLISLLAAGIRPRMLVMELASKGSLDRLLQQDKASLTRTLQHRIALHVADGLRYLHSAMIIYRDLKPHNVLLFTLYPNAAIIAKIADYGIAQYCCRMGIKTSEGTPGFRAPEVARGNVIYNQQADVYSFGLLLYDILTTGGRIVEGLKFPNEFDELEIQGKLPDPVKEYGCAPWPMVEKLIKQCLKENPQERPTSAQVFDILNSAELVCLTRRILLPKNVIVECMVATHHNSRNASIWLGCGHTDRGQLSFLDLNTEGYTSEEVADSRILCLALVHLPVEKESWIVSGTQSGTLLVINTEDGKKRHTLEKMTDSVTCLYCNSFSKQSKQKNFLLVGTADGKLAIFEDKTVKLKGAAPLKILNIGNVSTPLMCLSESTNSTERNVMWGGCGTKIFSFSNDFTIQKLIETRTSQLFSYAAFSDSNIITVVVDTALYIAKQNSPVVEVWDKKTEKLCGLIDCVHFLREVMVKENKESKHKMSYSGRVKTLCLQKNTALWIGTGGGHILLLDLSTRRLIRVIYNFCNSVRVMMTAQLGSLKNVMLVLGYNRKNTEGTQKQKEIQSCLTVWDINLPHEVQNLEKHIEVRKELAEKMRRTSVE

Row | SMILES | inhibition
35 | O=C(O[C@H]1CN[C@H](C#Cc2cc3ncnc(Nc4ccc(Cc5ccccc5)cc4)c3s2)C1)N1CCOCC1 | 1.27%
36 | CCNC(=O)O[C@H]1CN[C@H](C#Cc2cc3ncnc(Nc4ccc(OCc5cccc(F)c5)c(Cl)c4)c3s2)C1 | 3.12%
37 | O=S(=O)(CCNCc1ccc(-c2ccc3ncnc(Nc4ccc(OCc5cccc(F)c5)c(Cl)c4)c3c2)o1)c1ccccc1 | 4.97%
38 | Cc1cccc(Nc2ncc(-c3ccccc3)o2)c1 | 1.6%
39 | N#Cc1c(NC(=O)c2ccc(F)cc2)sc2c1CCCC2 | 0.58%
40 | NS(=O)(=O)c1ccc(N/N=C2\C(=O)Nc3ccc4ncccc4c32)cc1 | 19.4%
41 | CC(=O)Nc1cccc(C#Cc2cncnc2Nc2ccc(OCc3cccc(F)c3)c(Cl)c2)c1 | 4.77%
42 | COc1cccc(-n2ncc3c(N/N=C/c4ccc(F)cc4)ncnc32)c1 | 1.96%
43 | CCCN(CCS(C)(=O)=O)Cc1ccc(-c2ccc3ncnc(Nc4ccc(OCc5cccc(F)c5)c(Cl)c4)c3c2)o1 | 3.72%
44 | COc1cccc(-c2c[nH]c3c(N/N=C/c4ccncc4)ncnc23)c1 | 4.34%
45 | CCn1cc(-c2ccnc3[nH]ccc23)c(-c2cccc(NC(=O)Nc3ccc(OCc4ccccc4)cc3)c2)n1 | 2.13%
46 | Cc1ccc(O)cc1Nc1ccnc2cc(-c3ccccn3)ccc12 | 5.01%
47 | CCn1c(-c2nonc2N)nc2c(C#CC(C)(C)O)ncc(OC3CCNCC3)c21 | 0.26%
48 | CCn1c(-c2nonc2N)nc2c(C#CC(C)(C)O)nc(OC[C@H](N)c3ccccc3)cc21 | 7.19%
49 | Cc1ccc2c(-c3ccnc(Nc4ccccc4)n3)c(-c3ccc(F)cc3)nn2n1 | 3.22%
50 | [O-][S+]1CCN(Cc2ccc(-c3ccc4ncnc(Nc5ccc(OCc6cccc(F)c6)c(Cl)c5)c4c3)o2)CC1 | 3.74%
51 | COc1ccc2[nH]c3c4[nH]c5ccc(OC)cc5c4c4c(c3c2c1)C(=O)NC4=O | 20.8%

Row | SMILES | inhibition
52 | c1cc(-c2cnn3nc(N4CCOCC4)ccc23)nc(NC2CC2)n1 | 4.63%
53 | Cc1cccc2c1NC(=O)/C2=N\Nc1ccc(S(N)(=O)=O)cc1 | 2.99%
54 | CC(C)COC(=O)c1ccc2c(c1)/C(=C/Nc1ccc(S(N)(=O)=O)cc1)C(=O)N2 | 7.28%
55 | N#Cc1c(NC(=O)CN2CCOCC2)sc2c1CCCC2 | 2.88%
56 | CC1=C(C(=O)Nc2cc(Cl)c3[nH]ncc3c2)C(c2ccc(C(F)(F)F)cc2)CC(=O)N1 (stereo not drawn) | 2.62%
57 | c1ccc(-c2nc3n(c2-c2ccc4c(c2)OCO4)CCC3)nc1 | 1.19%
58 | COC(=O)Nc1nc2ccc(Oc3ccc(NC(=O)Nc4cccc(Cl)c4)cc3)cc2[nH]1 | 6.71%
59 | Nc1nc(-c2cccc(Cl)c2)c(-c2ccc3ncccc3n2)s1 | 3.53%
60 | COc1cc(N2CCN(C(C)C)CC2)ccc1Nc1nc(Nc2ccc(F)cc2C(N)=O)c2cc[nH]c2n1 | 84.9%
61 | NS(=O)(=O)c1ccc(Nc2ncc(-c3ccccc3)o2)cc1 | 3.47%
62 | COc1ccc2c(-c3ccnc(Nc4cccc(OC(F)(F)F)c4)n3)cnn2n1 | 5.25%
63 | O=C(Nc1n[nH]c2cc(-c3ccc(F)cc3)ccc12)C1CC1 | 0.78%
64 | CS(=O)(=O)CCNCc1ccc(-c2ccc3ncnc(Nc4ccc(OCc5ccccc5)c(C(F)(F)F)c4)c3c2)o1 | 2.22%
65 | Nc1nc(-c2ccc(F)cc2)c(-c2ccc3ncccc3n2)s1 | 1.84%
66 | CC(C)(CO)CNC(=O)c1ccc2c(c1)/C(=N/Nc1ccc(S(N)(=O)=O)cc1)C(=O)N2 | 3.58%
67 | FC(F)(F)c1cccc(-c2nn3ncccc3c2-c2ccnc(Nc3ccc4c(c3)OCCO4)n2)c1 | 3.16%
68 | COc1cc2c(cc1Nc1nc(Nc3ccsc3C(N)=O)c3cc[nH]c3n1)N(C(=O)CN(C)C)CCC2(C)C | 90.7%
